# Measured values taken from the supplement of paper PMC10933113.
# ± gives the uncertainty stated by the source.
# System: KeratinoSens (HaCaT ARE-luciferase) cells
# Assay: Nrf2/ARE luciferase activation call in qHTS KeratinoSens assay (1 = active, 0 = inactive)
# Conditions: not given;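 active = curve rank above 3; inactive = curve rank 0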
row,SMILES,Nrf2/ARE luciferase activation call
1,Cc1occc1C(=O)Nc1ccc(C(=O)N2CCC(F)(F)/C(=C\C(=O)N3CCC(N4CCCCC4)CC3)c3ccccc32)cc1.Cc1occc1C(=O)Nc1ccc(C(=O)N2CCC(F)(F)/C(=C\C(=O)N3CCC(N4CCCCC4)CC3)c3ccccc32)cc1.O=C(O)/C=C/C(=O)O,not active ARE inducer (skin sensitizer alert) (inactive)
2,C[NH+](C)CCC(c1ccccc1)c1cccc[nH+]1.O=C([O-])/C=C\C(=O)[O-] (stereo not given),not active ARE inducer (skin sensitizer alert) (inactive)
3,CCCC[N+]1(C)CCCCC1.O=S(=O)([O-])C(F)(F)F,not active ARE inducer (skin sensitizer alert) (inactive)
4,CCN(CC)CCc1nc(-c2ccccc2)no1.O=C(O)CC(O)(CC(=O)O)C(=O)O,not active ARE inducer (skin sensitizer alert) (inactive)
5,CCOc1cc(N)c(Cl)cc1C(=O)NCC1CN(Cc2ccc(F)cc2)CCO1.O=C(O)CC(O)(CC(=O)O)C(=O)O (stereo not given),not active ARE inducer (skin sensitizer alert) (inactive)
6,CC(C)(C)NC[C@H](O)COc1nsnc1N1CCOCC1.O=C(O)/C=C\C(=O)O,not active ARE inducer (skin sensitizer alert) (inactive)
7,CC(C)NCC(O)COc1ccc(COCCOC(C)C)cc1.CC(C)NCC(O)COc1ccc(COCCOC(C)C)cc1.O=C(O)/C=C/C(=O)O (stereo not given),not active ARE inducer (skin sensitizer alert) (inactive)

# System: THP-1
# Assay: CD86 surface expression induction over DMSO control (% over DMSO); higher = stronger dendritic cell activation
# Conditions: exposure time: 24 h
# Method: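 hCLAT-like CD54 and CD86 surface expression on THP1 cells after 24 h exposure at a single concentration (highest non-cytotoxic concentration, or 100-200 µM if not cytotoxic). Flow cytometry (iQue) was run on 5,000 live cells.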
row,SMILES,CD86 surface expression induction
1,CCC1OCC(COc2ccc(Oc3ccccc3)cc2)O1 (stereo not given) [Diofenolan] (10 µM),-18.9 ± 5.4
2,O=C(N/N=C/c1ccccc1O)c1ccncc1 [Salinazid] (10 µM),7.77 ± 2.8
3,CC(C)c1ccc2oc3nc(N)c(C(=O)O)cc3c(=O)c2c1 [Amlexanox] (100 µM),8.56 ± 19
4,CC(C)=CCC1C(=O)N(c2ccccc2)N(c2ccccc2)C1=O [Feprazone] (200 µM),71.8 ± 44
5,CC(C)(C)c1ccc(C(=O)CCCCl)cc1 [4'-Tert-butyl-4-chlorobutyrophenone] (100 µM),-2.04 ± 0.44
6,CCOc1ccc2nc(S(N)(=O)=O)sc2c1 [Ethoxzolamide] (200 µM),-1.83 ± 4.6
7,CCOc1ccc2nc3cc(N)ccc3c(N)c2c1 [Ethacridine lactate monohydrate] (200 µM),42.2 ± 53
8,O=C(NS(=O)(=O)/C=C/c1ccccc1)c1ccc(F)cc1Cl (200 µM),-3.08 ± 4.4
9,CC1=C(/C=C/C(C)=C\C=C\C(C)=C\C(=O)O)C(C)(C)CCC1 [9-cis Retinoic acid] (100 µM),5.14 ± 16
10,Clc1ccc(C(Cn2ccnc2)OCc2c(Cl)cccc2Cl)c(Cl)c1 (stereo not given) [Isoconazole] (100 µM),76.1 ± 95
11,c1ccc(CCNc2nc(-c3ccccc3)cs2)cc1 [Fanetizole] (200 µM),-6.54 ± 1.4
12,CCCCc1ccc2[nH]c(NC(=O)OC)nc2c1 [Parbendazole*] (200 µM),65.8 ± 110
13,COc1cc(C(C)C)c2c(c1)S(=O)(=O)N(COc1cc(=O)n3cccc(OCCN4CCCCC4)c3n1)C2=O (100 µM),117 ± 98
14,Oc1c(I)cc(Cl)c2cccnc12 [Clioquinol] (100 µM),64.9 ± 88
15,CCCCCCCCCCCC(=O)NCCCN(C)C [N-[3-(Dimethylamino)propyl]dodecanamide] (200 µM),43.4 ± 63
16,COc1ccc2cc(CCC(C)=O)ccc2c1 [Nabumetone] (100 µM),-3.23 ± 4.6
17,O=C(Nc1ncc([N+](=O)[O-])s1)c1cccs1 [Tenonitrozole] (10 µM),-9.19 ± 11
18,"CC(O)C#CC(C)O (stereo not given) [Hex-3-yne-2,5-diol] (10 µM)",0.05 ± 2.9
19,O=C(O)Cc1cc(I)c(Oc2cc(I)c(O)c(I)c2)c(I)c1 [Tetrac] (100 µM),12.3 ± 2
20,Cc1cc(C2(c3cc(C)c(O)cc3C)OS(=O)(=O)c3ccccc32)c(C)cc1O [p-Xylenol blue] (200 µM),2.3 ± 1.9
21,Clc1ccccc1-c1nc(-c2ccncc2)no1 [Pifexole] (100 µM),3.84 ± 13
22,CC(=O)C1(C)CC2=C(CCCC2(C)C)CC1C (stereo not given) (100 µM),9.62 ± 13
23,COc1ccc(-c2cc(=S)ss2)cc1 [Anethole trithione] (100 µM),-4.63 ± 2.6
